C diff growth – inhibitors of Clostridium difficile growth. AID 1259249. growth activity, negative = inhibition, % at 16 µg/mL (by protocol). Clostridium difficile clinical isolate growth, OD600, 24 h; hits give low values. 86,000 tested, 0.25% active;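 active means mean growth activity at or below -80% and every replicate also at or below -80%; inconclusive means mean at or below -80% but some replicate above -80%; inactive means mean growth activity above -80%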;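 further: 0% = DMSO wells and -100% = levofloxacin 16 µg/mL wells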
Pf Dd2 growth – blocks growth of Plasmodium falciparum Dd2 parasites. activity change, % at 10 µM. 94,000 tested, 2.3% active. P. falciparum Dd2 growth, SYBR Green, 72 h; hits give low values; in the data active means activity change below about -80%; inconclusive means no clear call, values can overlap the other calls
T cruzi growth-1 – blocks T. cruzi growth in NIH3T3 culture. T. cruzi beta-gal in NIH3T3, GalScreen luminescence, 90 h. inhibition, % at 8.34 µM. 77,000 tested, 5.9% active;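 active means mean inhibition above about 93%, with at least 55% of replicates each passing it, limit read from the data, passing the limit was not always enough; inconclusive means only one of those two conditions holds; inactive means neither condition holds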
T cruzi growth-2 – blocks T. cruzi growth in NIH3T3 host cells | shares compounds with T cruzi growth-1 | T. cruzi beta-gal in NIH3T3, GalScreen luminescence, 90 h | inhibition, % at 8.35 µM | 5,600 tested, 72% active | AID 651739;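 active means mean replicate inhibition above about 95% and at least 55% of replicates individually reaching it, limit read from the data; inconclusive means only one of the two criteria is met; inactive means neither criterion is met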
T cruzi growth-3 – blocks T. cruzi growth in NIH3T3 host cells; 5,600 tested, 21% active; shares compounds with T cruzi growth-1; T. cruzi beta-gal in NIH3T3, GalScreen luminescence, 90 h; inhibition, % at 2.09 µM; AID 651740;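 active means mean inhibition above about 95%, with at least 55% of replicates also reaching it, limit read from the data; inconclusive means meets just one of the two conditions; inactive means meets neither condition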;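 further: plate controls were neutral control median for no effect and positive control median for full effect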
3T3 cytotox – kills mouse NIH/3T3 fibroblasts | cytotoxicity (signal decrease), % at 8.35 µM | AID 651742 | NIH/3T3 viability, CellTiter-Glo ATP luminescence, 90 h | 5,600 tested, 14% active | shares compounds with T cruzi growth-1;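 active means mean signal decrease across replicates above about 35% based on untreated-well scatter, with enough replicates individually passing, limit read from the data; inconclusive means no rule stated though some were filed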;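 further: 0% = median of neutral control wells and 100% = median of positive control wells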
3T3 cytotox 2 – NIH/3T3 (mouse) viability loss; AID 651744; shares compounds with T cruzi growth-1; NIH/3T3 viability, CellTiter-Glo ATP luminescence, 90 h; inhibition, % at 24.9 µM; 5,600 tested, 56% active;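 active means mean loss of cell viability signal at or above a set limit, and enough replicates individually reaching it; inconclusive means meets only the mean limit or only the replicate share; inactive means meets neither condition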;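 further: 0% = median of neutral control wells and 100% = median of positive control wells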
Starred values were filed as active, the others as inactive; ? = inconclusive; / = not tested or not shown. An excerpt weighted towards active compounds, which were near 6.7% of everything screened.

SMILES	C diff growth	Pf Dd2 growth	T cruzi growth-1	T cruzi growth-2	T cruzi growth-3	3T3 cytotox	3T3 cytotox 2
C[C@@H]1CCCCO[C@H](CN(C)Cc2ccccc2)[C@H](C)CN([C@@H](C)CO)C(=O)c2cc(NC(=O)c3ccccc3)ccc2O1	-3	-47	54	/	/	/	/
C[C@H](CO)N1C[C@H](C)[C@H](CN(C)Cc2ccc(C(F)(F)F)cc2)OCCCC[C@H](C)Oc2ccc(NS(=O)(=O)c3cn(C)cn3)cc2C1=O	15	-26	68	/	/	/	/
C[C@@H]1CN([C@H](C)CO)C(=O)c2cc(NC(=O)Cn3cnnn3)ccc2O[C@@H]1CN(C)S(=O)(=O)c1ccc(Cl)cc1	-10	5	20	/	/	/	/
CCS(=O)(=O)Nc1ccc2c(c1)C(=O)N(C)[C@@H]1CC[C@@H](CC(=O)N[C@@H]3CCN(Cc4ccccc4)C3)O[C@@H]1CO2	/	/	27	/	/	/	/
CN1c2ccc(C#Cc3cccnc3)cc2[C@@H]2[C@@H](CCN2C(=O)C2CC2)[C@H]1CO	-5	-65	99*	96*	17	8	25*
CC(C)(O)C#Cc1ccc([C@H]2[C@H]3CN(C(=O)c4cccc(F)c4)CCCCN3[C@H]2CO)cc1	11	24	79	/	/	/	/
CC(=O)N1CC[C@@H]2[C@H](CO)Nc3ccc(-c4cccc(F)c4)cc3[C@@H]21	-6	25	66	/	/	/	/
C/C=C/c1ccc2c(c1)O[C@@H](CN(C)C(=O)Nc1cccc(F)c1)[C@@H](C)CN([C@@H](C)CO)S2(=O)=O	4	-31	-53	/	/	/	/
Cc1noc(C)c1S(=O)(=O)Nc1ccc2c(c1)C(=O)N([C@@H](C)CO)C[C@@H](C)[C@@H](CN(C)Cc1ccc(C(F)(F)F)cc1)OCCCC[C@H](C)O2	/	-48	103*	89	110*	0	60*
O=S(=O)(c1cccs1)N1CCCCN2[C@H](C1)[C@H](c1ccc(Br)cc1)[C@@H]2CO	12	-17	109*	100*	23	11	2
C[C@@H]1CN([C@@H](C)CO)C(=O)c2cc(NC(=O)c3ccccc3)ccc2O[C@@H](C)CCCCO[C@H]1CN(C)Cc1ccccc1	3	-85*	102*	98*	67	-1	61*
Cc1ccccc1S(=O)(=O)N1[C@H](C#N)[C@H](c2ccc(-c3ccc(F)cc3)cc2)[C@H]1CO	11	-14	101*	101*	91	?	31*
Cc1ccc(S(=O)(=O)N(C)C[C@@H]2OCCCC[C@H](C)Oc3ccc(NS(=O)(=O)c4cccs4)cc3C(=O)N([C@@H](C)CO)C[C@@H]2C)cc1	/	-57	122*	98*	41	-11	-5
CC(C)CC#Cc1ccc2c(c1)O[C@H](CN(C)CC1CCOCC1)[C@H](C)CN([C@H](C)CO)S2(=O)=O	5	-19	?	108*	85	22	105*
COCCNC(=O)C[C@H]1C[C@H]2c3cc(NC(=O)c4cccnc4)ccc3O[C@H]2[C@H](CO)O1	0	12	13	/	/	/	/
CCCN(C)C[C@H]1Oc2cc(C#Cc3ccccc3OC)ccc2S(=O)(=O)N([C@@H](C)CO)C[C@H]1C	5	-63	97*	106*	80	7	105*
Cc1ccc(S(=O)(=O)N(C)C[C@@H]2OCCCC[C@@H](C)Oc3ccc(NC(=O)Nc4ccc(F)cc4)cc3C(=O)N([C@H](C)CO)C[C@H]2C)cc1	/	-79	114*	109*	109*	-3	24
COCC#Cc1ccc2c(c1)O[C@H](CN(C)Cc1ccncc1)[C@H](C)CN([C@H](C)CO)S2(=O)=O	-2	19	29	/	/	/	/
COc1ccc(S(=O)(=O)N(C)C[C@H]2OCCCC[C@H](C)Oc3ccc(NS(=O)(=O)c4cn(C)cn4)cc3C(=O)N([C@@H](C)CO)C[C@H]2C)cc1	-2	-37	45	/	/	/	/
C[C@H](CO)N1C[C@H](C)[C@@H](CN(C)S(=O)(=O)c2ccc(F)cc2)OCc2ccccc2-c2c(n(C)c3ccccc23)C1=O	/	-23	0	/	/	/	/
C[C@H]1CN([C@@H](C)CO)S(=O)(=O)c2ccc(C#Cc3ccncc3)cc2O[C@@H]1CN(C)C	5	-63	-6	/	/	/	/
C[C@@H]1CN([C@@H](C)CO)C(=O)c2cc(/C=C/c3ccccc3)cnc2O[C@H]1CN(C)S(=O)(=O)c1ccccc1F	0	-48	123*	108*	81	23	?
CC(C)NC(=O)Nc1ccc2c(c1)C(=O)N([C@H](C)CO)C[C@@H](C)[C@H](CN(C)CC1CCCCC1)OCCCC[C@H](C)O2	/	-18	68	/	/	/	/
COCC#Cc1ccc2c(c1)O[C@@H](CN(C)C(=O)c1ccccc1F)[C@@H](C)CN([C@H](C)CO)S2(=O)=O	2	-47	28	/	/	/	/
C[C@H](CO)N1C[C@H](C)[C@H](CN(C)C(=O)Nc2ccc(F)cc2)Oc2c(NC(=O)Nc3cccc4ccccc34)cccc2C1=O	-6	-77	?	109*	94	37*	95*
SMILES	C diff growth	Pf Dd2 growth	T cruzi growth-1	T cruzi growth-2	T cruzi growth-3	3T3 cytotox	3T3 cytotox 2
CS(=O)(=O)Nc1ccc2c(c1)[C@@H]1C[C@H](CC(=O)NCc3ccc(Oc4ccccc4)cc3)O[C@@H](CO)[C@@H]1O2	0	-8	-47	/	/	/	/
C[C@H](CO)N1C[C@H](C)[C@H](CN(C)C(=O)Nc2ccc3c(c2)OCO3)Oc2ncc(-c3cc4ccccc4o3)cc2C1=O	2	-71	/	/	/	/	/
O=C(C[C@H]1CC[C@H](NC(=O)C2CCOCC2)[C@H](CO)O1)NCc1ccncc1	-2	10	/	/	/	/	/
CN1c2ccc(-c3cccc(C#N)c3)cc2[C@H]2[C@H](CCN2S(=O)(=O)c2ccccc2)[C@@H]1CO	5	-19	94	/	/	/	/
CN(C)c1ccc2c(c1)[C@H]1C[C@@H](CC(=O)NCc3ccc(Oc4ccccc4)cc3)O[C@H](CO)[C@H]1O2	-9	-10	/	/	/	/	/
Cc1ccc(S(=O)(=O)Nc2ccc3c(c2)C(=O)N([C@H](C)CO)C[C@H](C)[C@H](CN(C)S(=O)(=O)c2ccc(F)cc2)OCCCC[C@H](C)O3)cc1	-5	-69	120*	103*	107*	-12	16
C[C@@H]1CN([C@H](C)CO)C(=O)Cc2cc(NC(=O)C3CC3)ccc2O[C@@H]1CN(C)CC1CC1	-3	7	17	/	/	/	/
C[C@H]1CN([C@@H](C)CO)C(=O)c2cc(NS(C)(=O)=O)ccc2O[C@H]1CN(C)CC1CC1	5	50	-23	/	/	/	/
CCCN1C[C@@H](C)[C@@H](OC)CN(C)C(=O)c2cc(NC(=O)c3cccc(F)c3)ccc2OC[C@H]1C	-2	21	-7	/	/	/	/
COc1ccccc1CNC(=O)C[C@H]1CC[C@H]2[C@@H](COC[C@H](O)CN2Cc2ccccc2)O1	0	-29	/	/	/	/	/
C[C@H](CO)N1C[C@H](C)[C@@H](CN(C)Cc2ccc(C(F)(F)F)cc2)Oc2ccc(NC(=O)C3CC3)cc2CC1=O	-16	-5	102*	105*	99*	3	-4
COc1ccc(S(=O)(=O)N(C)C[C@@H]2OCCCC[C@@H](C)Oc3ccc(NC(=O)Nc4ccc5c(c4)OCO5)cc3C(=O)N([C@@H](C)CO)C[C@H]2C)cc1	0	-82*	?	107*	71	-5	-4
C[C@@H]1CCCCO[C@@H](CN(C)S(=O)(=O)c2ccccc2)[C@H](C)CN([C@H](C)CO)C(=O)c2cc(NC(=O)Nc3ccc(C(F)(F)F)cc3)ccc2O1	4	-76	86	/	/	/	/

Screens (PubChem BioAssay)
